# In the supplement of paper PMC10849652:
# The full data set covers some 7,900 targets. This sample favours those with a hit. About 0.6% of all pairs of compound and target were hits. Values without a mark were called inactive.
# How the values were obtained:
# Experiment in all cases: log2 fold change, soluble protein after heating vs DMSO (PISA); higher = thermal stabilisation; K562 cells, 10 uM, 30 min; active = over 0.2 and 3.5 SD of the protein, either way, in both replicates (recomputed)
# erlotinib = compound: C#Cc1cccc(Nc2ncnc3cc(OCCOC)c(OCCOC)cc23)c1 [erlotinib]
# Procedure, shortened: (§1)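 K562 cells (2×10^6 cells/mL) were treated with 10 μM compound for 30 min, and aliquots were heated for 3 min over 48°C-58°C. Pooled aliquots were extracted in PBS with 0.5% NP-40 at 4°C, and the supernatant after 21,000xg for 90 min was measured by TMTpro 16plex LC-MS/MS with channel sums equalised. Reported thermal stability, relative to control samples and from duplicates, is a log2 fold change.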
# [1] = compound: C/C(=N\NC(=O)C1=CC(=CC=C1)S(=O)(=O)N2CCOCC2)/C3=C(C=CC(=C3)Cl)O
# Procedure, shortened: as §1
# [2] = compound: C1=CC(=C(C=C1Cl)C2=NC3=NC=CN=C3C(=N2)NC4=CC=NC=C4)F
# Procedure, shortened: as §1
# [3] = compound: C1=CC(=CC=C1C2=NC3=C(N2)C=C(C=C3)C(=O)N)OC4=CC=C(C=C4)Cl
# Procedure, shortened: as §1
# [4] = compound: C1=CC2=C(C=CC(=C2)/C=C\3/C(=O)NC(=NCC4=CC=CS4)S3)N=C1
# Procedure, shortened: as §1
# [5] = compound: C1=CC2=NC=CN=C2C=C1/C=C/3\C(=O)NC(=O)S3
# Procedure, shortened: as §1
# [6] = compound: C1=CC=C(C=C1)C2=NC(=C(N2)C3=CC=NC=C3)C4=CC(=C(C=C4)Cl)O
# Procedure, shortened: as §1
# [7] = compound: C1=CC=C2C(=C1)C3=NNC4=CC=CC(=C43)C2=O
# Procedure, shortened: as §1
# [8] = compound: C1CCN(C1)C(=O)NC2=CC=CC(=C2)NC3=NC=C(C(=N3)NCCC4=CN=CN4)Br
# Procedure, shortened: as §1
# [9] = compound: C1CN(CCC1(CC2=CC=C(C=C2)Cl)N)C3=NC=NC4=C3C=CN4
# Procedure, shortened: as §1
# Sequence of UniProt P11117 (P11117 whole entry, looked up): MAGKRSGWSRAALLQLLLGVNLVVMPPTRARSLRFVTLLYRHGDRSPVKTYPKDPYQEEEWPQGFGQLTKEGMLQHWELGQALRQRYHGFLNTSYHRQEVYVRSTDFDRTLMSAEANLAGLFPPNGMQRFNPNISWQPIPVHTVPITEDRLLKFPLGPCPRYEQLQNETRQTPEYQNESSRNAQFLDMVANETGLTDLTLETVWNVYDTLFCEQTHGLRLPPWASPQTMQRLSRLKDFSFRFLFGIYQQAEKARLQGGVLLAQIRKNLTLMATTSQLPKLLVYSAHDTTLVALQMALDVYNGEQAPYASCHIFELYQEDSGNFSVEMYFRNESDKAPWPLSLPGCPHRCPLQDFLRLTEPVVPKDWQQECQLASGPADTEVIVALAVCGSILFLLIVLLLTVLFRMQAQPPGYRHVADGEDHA
# Sequence of UniProt Q7L1Q6 (Q7L1Q6 whole entry, looked up): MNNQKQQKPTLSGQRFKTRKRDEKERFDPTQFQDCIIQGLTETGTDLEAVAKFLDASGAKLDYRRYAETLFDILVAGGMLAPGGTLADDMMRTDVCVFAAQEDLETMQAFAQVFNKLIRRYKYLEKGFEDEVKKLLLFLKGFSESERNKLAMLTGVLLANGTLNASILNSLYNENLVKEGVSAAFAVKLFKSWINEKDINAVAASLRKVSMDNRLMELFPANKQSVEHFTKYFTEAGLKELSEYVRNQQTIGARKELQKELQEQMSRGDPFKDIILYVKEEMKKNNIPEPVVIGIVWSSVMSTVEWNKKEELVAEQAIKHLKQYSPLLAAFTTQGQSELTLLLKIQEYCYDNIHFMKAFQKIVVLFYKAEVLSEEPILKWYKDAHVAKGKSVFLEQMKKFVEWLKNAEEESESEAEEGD
# Sequence of UniProt O00763 (O00763 whole entry, looked up): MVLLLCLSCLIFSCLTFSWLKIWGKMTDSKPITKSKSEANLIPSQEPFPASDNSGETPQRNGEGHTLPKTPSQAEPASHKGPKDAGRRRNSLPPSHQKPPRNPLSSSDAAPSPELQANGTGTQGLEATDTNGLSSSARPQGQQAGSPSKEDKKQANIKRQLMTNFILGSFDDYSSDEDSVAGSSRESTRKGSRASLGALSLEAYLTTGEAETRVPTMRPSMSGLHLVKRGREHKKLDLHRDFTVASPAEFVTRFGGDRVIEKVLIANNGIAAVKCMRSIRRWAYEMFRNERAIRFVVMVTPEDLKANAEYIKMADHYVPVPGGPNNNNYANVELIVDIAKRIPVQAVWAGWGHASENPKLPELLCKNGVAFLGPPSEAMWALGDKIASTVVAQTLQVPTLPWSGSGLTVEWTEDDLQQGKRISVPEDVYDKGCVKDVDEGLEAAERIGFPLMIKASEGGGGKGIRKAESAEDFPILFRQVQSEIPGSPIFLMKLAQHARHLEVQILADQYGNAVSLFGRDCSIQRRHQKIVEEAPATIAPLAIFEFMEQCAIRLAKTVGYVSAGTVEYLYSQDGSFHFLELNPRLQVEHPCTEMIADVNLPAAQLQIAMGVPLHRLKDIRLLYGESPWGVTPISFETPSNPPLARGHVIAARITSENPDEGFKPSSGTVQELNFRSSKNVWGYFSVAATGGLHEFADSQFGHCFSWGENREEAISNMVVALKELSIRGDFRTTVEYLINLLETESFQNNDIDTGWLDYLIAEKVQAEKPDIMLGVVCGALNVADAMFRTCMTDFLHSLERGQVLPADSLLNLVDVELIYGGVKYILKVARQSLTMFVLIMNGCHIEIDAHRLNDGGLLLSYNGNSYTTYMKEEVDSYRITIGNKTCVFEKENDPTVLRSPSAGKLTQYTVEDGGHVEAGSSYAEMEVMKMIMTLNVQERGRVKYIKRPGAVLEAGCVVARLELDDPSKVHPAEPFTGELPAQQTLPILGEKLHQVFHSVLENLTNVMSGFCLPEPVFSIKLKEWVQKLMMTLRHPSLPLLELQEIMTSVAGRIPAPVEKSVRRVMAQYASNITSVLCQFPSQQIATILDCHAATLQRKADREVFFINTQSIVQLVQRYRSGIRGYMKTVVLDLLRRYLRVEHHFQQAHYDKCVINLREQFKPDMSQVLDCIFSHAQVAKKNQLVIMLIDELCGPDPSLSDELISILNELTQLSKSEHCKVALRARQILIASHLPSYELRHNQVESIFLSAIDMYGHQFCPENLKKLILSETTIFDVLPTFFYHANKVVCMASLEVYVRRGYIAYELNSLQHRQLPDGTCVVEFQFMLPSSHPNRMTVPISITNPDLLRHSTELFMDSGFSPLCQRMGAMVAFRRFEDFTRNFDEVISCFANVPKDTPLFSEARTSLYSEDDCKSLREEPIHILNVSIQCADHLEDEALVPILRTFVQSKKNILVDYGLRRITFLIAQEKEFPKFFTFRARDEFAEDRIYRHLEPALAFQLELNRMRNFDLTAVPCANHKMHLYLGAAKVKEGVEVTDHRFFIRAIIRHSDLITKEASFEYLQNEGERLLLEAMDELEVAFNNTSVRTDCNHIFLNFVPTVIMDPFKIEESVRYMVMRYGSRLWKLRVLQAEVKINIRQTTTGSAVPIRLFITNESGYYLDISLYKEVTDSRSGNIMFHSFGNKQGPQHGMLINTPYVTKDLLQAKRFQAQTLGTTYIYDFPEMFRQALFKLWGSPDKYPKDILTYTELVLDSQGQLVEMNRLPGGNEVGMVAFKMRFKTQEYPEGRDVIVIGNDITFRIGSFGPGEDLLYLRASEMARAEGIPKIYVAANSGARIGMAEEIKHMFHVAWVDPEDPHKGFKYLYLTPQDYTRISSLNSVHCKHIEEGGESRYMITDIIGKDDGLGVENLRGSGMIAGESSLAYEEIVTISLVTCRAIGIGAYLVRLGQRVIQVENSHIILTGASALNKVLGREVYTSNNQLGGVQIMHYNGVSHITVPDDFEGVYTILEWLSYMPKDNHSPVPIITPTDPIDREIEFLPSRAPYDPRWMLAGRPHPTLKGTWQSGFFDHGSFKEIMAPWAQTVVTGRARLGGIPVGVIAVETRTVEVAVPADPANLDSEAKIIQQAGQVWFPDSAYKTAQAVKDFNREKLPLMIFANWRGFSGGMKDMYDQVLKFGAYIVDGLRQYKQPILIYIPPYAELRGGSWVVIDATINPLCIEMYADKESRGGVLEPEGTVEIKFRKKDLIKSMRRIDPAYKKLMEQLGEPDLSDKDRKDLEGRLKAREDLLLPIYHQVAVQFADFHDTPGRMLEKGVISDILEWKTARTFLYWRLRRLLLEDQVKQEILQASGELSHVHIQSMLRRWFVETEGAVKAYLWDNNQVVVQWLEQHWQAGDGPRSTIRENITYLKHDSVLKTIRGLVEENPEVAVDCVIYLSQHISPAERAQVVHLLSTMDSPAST
# Sequence of UniProt Q9Y3D8 (Q9Y3D8 whole entry, looked up): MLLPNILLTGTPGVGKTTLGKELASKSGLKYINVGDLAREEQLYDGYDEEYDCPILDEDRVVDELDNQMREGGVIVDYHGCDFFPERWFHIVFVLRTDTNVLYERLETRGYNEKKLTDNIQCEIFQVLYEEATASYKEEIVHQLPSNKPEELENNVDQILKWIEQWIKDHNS
# Sequence of UniProt Q13444 (Q13444 whole entry, looked up): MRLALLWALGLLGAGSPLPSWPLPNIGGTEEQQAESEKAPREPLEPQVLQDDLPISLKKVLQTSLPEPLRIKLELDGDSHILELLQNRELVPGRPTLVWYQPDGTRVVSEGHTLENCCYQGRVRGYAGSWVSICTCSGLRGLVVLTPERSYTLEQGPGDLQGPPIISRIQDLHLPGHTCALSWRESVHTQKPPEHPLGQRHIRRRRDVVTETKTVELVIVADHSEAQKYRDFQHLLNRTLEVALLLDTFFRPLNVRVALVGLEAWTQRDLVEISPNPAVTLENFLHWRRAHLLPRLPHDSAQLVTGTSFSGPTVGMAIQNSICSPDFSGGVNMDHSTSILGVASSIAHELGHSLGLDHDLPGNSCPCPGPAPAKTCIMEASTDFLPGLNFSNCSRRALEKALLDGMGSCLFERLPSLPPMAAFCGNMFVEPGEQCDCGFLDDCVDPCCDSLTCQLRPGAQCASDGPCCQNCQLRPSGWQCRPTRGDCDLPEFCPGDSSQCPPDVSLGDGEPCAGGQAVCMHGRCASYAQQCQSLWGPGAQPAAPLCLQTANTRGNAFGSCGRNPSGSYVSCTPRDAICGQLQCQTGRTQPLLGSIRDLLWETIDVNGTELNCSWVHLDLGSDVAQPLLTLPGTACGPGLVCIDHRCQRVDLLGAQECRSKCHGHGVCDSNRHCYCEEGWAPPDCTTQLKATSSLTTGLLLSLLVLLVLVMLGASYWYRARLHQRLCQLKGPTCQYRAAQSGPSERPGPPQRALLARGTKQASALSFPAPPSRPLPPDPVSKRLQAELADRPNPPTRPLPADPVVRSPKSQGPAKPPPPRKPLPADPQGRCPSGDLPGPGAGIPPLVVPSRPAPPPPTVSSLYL
# Sequence of UniProt Q04771 (Q04771 whole entry, looked up): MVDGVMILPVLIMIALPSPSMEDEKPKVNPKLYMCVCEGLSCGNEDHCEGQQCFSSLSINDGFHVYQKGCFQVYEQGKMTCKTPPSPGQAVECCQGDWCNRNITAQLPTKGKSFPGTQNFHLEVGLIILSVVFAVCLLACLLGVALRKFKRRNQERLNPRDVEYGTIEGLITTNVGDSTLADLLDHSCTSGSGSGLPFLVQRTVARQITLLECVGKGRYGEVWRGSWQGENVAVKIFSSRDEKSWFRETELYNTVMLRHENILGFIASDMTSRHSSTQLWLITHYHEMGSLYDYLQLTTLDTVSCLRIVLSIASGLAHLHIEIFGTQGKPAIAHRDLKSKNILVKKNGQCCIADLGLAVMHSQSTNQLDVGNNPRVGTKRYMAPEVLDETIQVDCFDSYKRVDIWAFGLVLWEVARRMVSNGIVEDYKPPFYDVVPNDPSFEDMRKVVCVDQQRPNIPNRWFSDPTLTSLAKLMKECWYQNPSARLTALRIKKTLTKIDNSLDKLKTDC
# Sequence of UniProt Q9Y587 (Q9Y587 whole entry, looked up): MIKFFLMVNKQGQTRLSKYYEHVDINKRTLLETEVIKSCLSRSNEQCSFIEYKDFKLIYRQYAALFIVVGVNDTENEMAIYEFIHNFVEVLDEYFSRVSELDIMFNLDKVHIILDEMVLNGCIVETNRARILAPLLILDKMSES
Target,log2 fold change (erlotinib),log2 fold change [1],log2 fold change [2],log2 fold change [3],log2 fold change [4],log2 fold change [5],log2 fold change [6],log2 fold change [7],log2 fold change [8],log2 fold change [9]
BMP2K (UniProt Q9NSY1),0.079,-0.16,-0.016,-0.024,0.178,-0.042,-0.012,0.388 (active),0.353,-0.061
AURKA (UniProt O14965),0.181,0.018,-0.055,-0.061,-0.08,-0.028,0.028,0.462,0.707 (active),-0.313
ALDH9A1 isoform 3 (UniProt P49189),-0.025,0.016,0.043,0.027,-0.004,0.003,0.037,-0.007,-0.018,0.051
AP4S1 (UniProt Q9Y587),-0.014,-0.013,-0.015,0.078,-0.456 (active),0,–,-0.111,–,–
ACVR1 (UniProt Q04771),-0.101,-0.051,0.021,0.031,-0.021,–,–,0.136,-0.326,0.035
ALDH6A1 (UniProt Q02252),0.067,-0.02,0.061,-0.144,0.074,-0.043,0.038,-0.038,-0.03,0.043
BST2 (UniProt Q10589),-0.018,0.026,-0.046,0,0.009,0.024,-0.062,-0.013,0.066,-0.063
ADAM15 (UniProt Q13444),0.314,0.154,0.03,-0.223,0.035,0.068,0.043,0.08,-0.042,0.013
APOB (UniProt P04114),0.062,0.008,0.042,-0.024,-0.018,0.05,0.046,-0.011,0.018,-0.174
AP2M1 (UniProt Q96CW1),-0.067,0.006,-0.012,0.017,0.005,-0.016,0.036,-0.26 (active),-0.367 (active),-0.01
ATF1 (UniProt P18846),-0.058,0.244,0.129,-0.054,-0.221,0.023,–,0.039,-0.117,-0.024
AGPAT1 (UniProt Q99943),0.04,-0.004,0.008,-0.014,0.013,0.029,-0.015,-0.001,0.001,0.048
ANAPC2 (UniProt Q9UJX6),-0.028,0.064,-0.002,0.018,0.002,0.144,-0.029,0.022,-0.033,-0.022
ATL2 (UniProt Q8NHH9),-0.004,0,0.081,0.004,0.049,0.012,0.049,0.014,0.077,0
AGO1 (UniProt Q9UL18),0.031,-0.061,0.05,-0.091,0.032,0.005,0.01,-0.08,-0.008,0.046
ACP2 (UniProt P11117),0.031,0.004,0.061,0.019,0.019,-0.01,0.022,-0.022,-0.003,0.045
AK6 (UniProt Q9Y3D8),0.105,0.108,0.007,-0.157,0.194,0.025,0.046,-0.027,-0.041,-0.085
ACACB (UniProt O00763),0.048,-0.094,-0.212,-0.108,0.07,-0.123,0.132,-0.028,-0.059,-0.143
BRAF (UniProt P15056),0.031,0.057,0.034,0.007,0.08,-0.012,–,-0.054,-0.088,0.024
ABCB6 (UniProt Q9NP58),0.017,0.045,0.029,0.037,-0.003,0.069,0.087,-0.056,-0.057,0.023
APAF1 (UniProt O14727),0.207,0.066,-0.073,0.141,0.016,–,0.037,0.011,–,–
ATP13A3 (UniProt Q9H7F0),0.043,-0.046,0.05,0.018,0.016,0.038,-0.006,-0.028,0.017,0.049
BTBD6 (UniProt Q96KE9),0.407,-0.706 (active),0.165,-0.188,0.016,-0.057,0.3,0.081,-0.19,0.185
ATP1B3 (UniProt P54709),-0.016,-0.004,-0.002,-0.019,-0.021,0.023,0.057,-0.052,-0.024,0.048
BCCIP isoform 2 (UniProt Q9P287),-0.1,0.023,0.027,0.026,-0.025,0.003,0.012,-0.007,-0.002,0.066
ALG5 (UniProt Q9Y673),-0.008,0.014,0.071,0.008,0.023,0.003,0.009,0.048,-0.026,-0.007
BZW1 isoform 3 (UniProt Q7L1Q6),0.049,0.176,-0.001,-0.088,0.054,0.019,0.042,0.039,-0.059,-0.101
BSCL2 isoform 4 (UniProt Q96G97),-0.024,0.088,-0.016,0.052,0.06,-0.012,–,-0.045,0.045,-0.001
